Compound activity (PubChem)
An excerpt weighted towards active compounds, which were near 4.8% of everything screened.
hgDAF-12 ag: agonists of H. glycines DAF-12 nuclear receptor. activation, % at 6.8 µM. AID 687014. HEK293 GAL4-hgDAF12 UAS-luciferase reporter, agonist luminescence; normalized to butyrate control. 370,000 compounds, 1.8% hits;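 active means activation above a cutoff set at the mean of all screened compounds plus 3 SD, cut at about 10% in these data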
DAX1 inh-1: blocks DAX1 repression of SF-1 activated StAR promoter; HEK293T StAR-luciferase reporter, SF-1/DAX-1 repression relief; inhibition, % at 6.8 µM; 370,000 compounds, 1.1% hits; AID 652010;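 active means inhibition above the mean over all tested compounds plus 3 SD, cut at about 3.6% in these data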;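 further: higher inhibition means more luminescence from relief of DAX-1 repression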
DAX1 inh-2: inhibitors of human orphan nuclear receptor DAX1 (NR0B1) | 340,000 compounds, 0.99% hits | inhibition, % at 6.75 µM | P51843 | AID 504766 | HEK293 Gal4-DAX1 luciferase reporter, luminescence;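 active means inhibition above the mean over all tested compounds plus 3 SD, cut at about 4.2% in these data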;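 further: inhibition shows as a rise in luminescence from relieved DAX1 repression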
Target sequence (P51843 207-470 limits assumed): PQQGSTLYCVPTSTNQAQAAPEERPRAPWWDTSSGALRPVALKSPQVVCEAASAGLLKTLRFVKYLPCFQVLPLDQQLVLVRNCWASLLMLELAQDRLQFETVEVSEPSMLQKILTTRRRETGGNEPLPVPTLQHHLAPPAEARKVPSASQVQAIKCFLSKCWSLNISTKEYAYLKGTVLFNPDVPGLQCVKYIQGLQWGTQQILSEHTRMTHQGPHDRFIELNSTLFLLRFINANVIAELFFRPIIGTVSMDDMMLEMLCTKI
SMARCA2 act: SMARCA2 function activation, primary screen | 370,000 compounds, 1% hits | activation, % at 9.1 µM | AID 652017 | MG213 cells, MMTV-luciferase reporter, dexamethasone, overnight; in the data active means activation above about 7.8%
ssDAF12 agonist: activators of S. stercoralis DAF-12 nuclear receptor; HEK293 ssDAF-12/GRIP1 lit1-tk-luc reporter, luminescence; % of 3 µM dafachronic acid response; activation, % at 6.8 µM; 370,000 compounds, 1% hits; AID 652126;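 active means activation above the mean over all tested compounds plus 3 SD, cut at about 0.9% in these data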
hcDAF12 agonist: H. contortus DAF-12 activation, primary screen. HEK293 hcDAF-12 lit1-tk-luc reporter, luminescence; 0% DMSO, 100% Δ7-dafachronic acid. activation, % at 6.8 µM. 370,000 compounds, 1.4% hits. AID 652067;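 active means activation above the mean of all tested compounds plus 3 SD, cut at about 5.5% in these data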
Numbers stand for hits; - = inactive; . = no result shown.

SMILES	hgDAF-12 ag	DAX1 inh-1	DAX1 inh-2	SMARCA2 act	ssDAF12 agonist	hcDAF12 agonist
CC1CCC/C(=N\NC(=O)Nc2ccccc2)C1 (stereo not given)	-	-	4.8	-	-	-
O=C(CCc1ccccc1-c1ccccc1CCNC(=O)COCc1ccccc1)NCc1ccccc1	-	-	.	-	-	-
CN(C(=O)[C@@H](C1CC1)[C@@H](O)c1ccc2ccccc2c1)c1ccccc1	-	-	.	-	-	-
COc1ccc(C(=O)NC2CCCCCC2)cc1S(=O)(=O)N1CCCc2ccccc21	-	-	-	-	-	-
CC(C)Oc1ccc(CCNC(=O)CC2C(=O)NCCN2C)cc1 (stereo not given)	-	-	4.4	-	-	-
CCOc1ccc(/C=N/n2c(-c3ccccc3)n[nH]c2=S)cc1	-	-	5.8	-	-	-
CCCCN1CC(N2CCN(CCO)CC2)CS1(=O)=O (stereo not given)	-	-	.	-	-	-
Cc1cc([N+](=O)[O-])ccc1N=Nc1c(N)[nH]n(-c2ccccc2)c1=O	-	-	-	-	-	-
COc1cc(/C=C/C(=O)OCC(=O)Nc2cccc(F)c2)ccc1O	-	-	-	-	-	-
Cc1c(CBr)[n+](=O)c2c(n1[O-])C(Br)CCC2Br (stereo not given)	-	-	-	-	1.4	-
C[C@@H]1ON(C)[C@H]2C[C@H]3c4[nH]c5c(-c6ccccc6)cccc5c4CCN3C[C@@H]12	-	-	.	-	-	-
C[C@@H]1COc2cc(F)ccc2S(=O)(=O)N1C	-	-	.	-	-	-
COc1ccc(CNc2cccnc2Cl)cc1	11.1	-	.	-	-	-
Cc1ccccc1NC(=O)[C@@H]1CC(=O)O[C@@H]1c1ccccc1	-	-	.	-	-	-
O=C1NC(c2ccc3c(c2)OCO3)c2c(-c3ccccc3)n[nH]c21 (stereo not given)	-	-	.	-	-	-
CC(=O)NC1(C(F)(F)F)C(=O)Nc2c1c(=O)[nH]c(=O)n2CC(C)C (stereo not given)	-	-	-	-	-	-
CC(=O)c1cccc(NC(=O)Nc2nc(C)cc(C)n2)c1	-	-	4.7	-	-	-
Cc1ccc(-c2nc3ccccc3s2)cc1NC(=O)c1ccc2c(c1)OCO2	-	-	-	-	-	-
S=c1[nH]nc(-c2ccncc2)n1/N=C/C(Cl)=C\c1ccccc1	12	-	-	-	-	-
Clc1ccc(-c2nc3ccccc3nc2-c2ccccc2)cc1	-	-	-	-	-	6.1
Cc1ccc(-n2c(SCC(=O)Nc3ccc(Oc4ccccc4)cc3)nnc2-c2ccco2)cc1	-	-	.	-	-	-
COc1ccc(N=Nc2ccc(CO)cc2)cc1	-	-	-	-	1.3	7.3
COc1cccc(/C=C2\Oc3ccc(O)cc3C2=O)c1O	-	4.0	-	-	1.8	6.0
[O-][n+]1cccc2c(Br)cc(Br)c(O)c21	-	-	4.5	-	-	-
Cc1ccccc1Cn1ccc2ccc(-c3ccc4ccn(Cc5ccccc5)c4c3)cc21	-	-	.	-	-	-
SMILES	hgDAF-12 ag	DAX1 inh-1	DAX1 inh-2	SMARCA2 act	ssDAF12 agonist	hcDAF12 agonist
Clc1ccc(OCc2nc(-c3ccncc3)no2)c(Cl)c1	12	-	-	-	-	6.1
COc1ccccc1NC(=O)COc1ccc(Br)cc1CNCCCN1CCOCC1	-	-	-	-	-	-
O=C(/C=C\c1ccco1)c1ccc(NC(=O)c2ccco2)cc1	10.6	-	-	-	-	-
CN(C)c1ccc(Nc2nc(N)c3ccccc3n2)cc1	10.5	-	-	-	-	-
CCOC(=O)C(C)(C)Sc1nc2c(cnn2-c2ccc(F)cc2)c(=O)[nH]1	-	-	-	-	-	-
CC(C)c1ccc(/C=C/C(=O)N2CCOCC2)cc1	-	-	6.2	-	0.9	-
CCOC(=O)CSc1nc2cc(C)ccc2cc1C#N	10.9	-	-	-	-	-
O=C(CSCc1ccccc1)Nc1ccc2c(c1)OCO2	-	3.8	-	-	-	-
CCCCc1ccc(NC(=O)C2CCCO2)cc1 (stereo not given)	11	-	-	-	-	-
O=C(Nc1cccc(O)c1)c1cc(-c2ccco2)on1	11.1	-	-	-	-	-
O=C(O)c1ccccc1C(=O)Nc1ccccn1	-	-	-	-	-	-
Cc1nc2ccccc2n1C(=O)c1ccc(Cl)cc1[N+](=O)[O-]	-	-	-	-	-	5.8
Cc1cc(C(=O)Nc2sc3c(c2C#N)CCC3)no1	-	-	-	-	-	-
COc1ccc(C2C(C#N)C(C#N)N3CCCN23)cc1 (stereo not given)	-	-	-	-	-	-
O=c1c2ccccc2oc2ccc(Oc3ccccc3)cc12	-	-	5.1	-	-	-
Cn1nc(-c2ccccc2)c(C(=O)Nc2ccc(Cl)cc2)c1Cl	-	-	-	-	-	-
Cc1ccc(NC(=O)/C=C/C(=O)O)c([N+](=O)[O-])c1	-	-	-	7.8	-	-
COC(=O)C1=C(C)N(Cc2ccccc2C(F)(F)F)C(=NCc2cccc(C(F)(F)F)c2)NC1c1cccc(Cl)c1 (stereo not given)	-	-	.	-	-	-
Cc1ccc(-n2nnc(-c3cccnc3Cl)n2)cc1	12	-	-	-	-	-
CC(Sc1ccccn1)C(=O)Nc1ccccc1 (stereo not given)	13.2	-	-	-	-	-
O=C(NS(=O)(=O)Nc1ccccn1)c1c[nH]c2ccccc12	-	-	-	-	1.0	-
COc1ccccc1NC(=O)OC1CC2CC1[C@H]1CCCCN1[C@H]2C (stereo not given in full)	-	-	.	-	-	-
Cc1ccc(C(=O)Nc2cc([N+](=O)[O-])ccc2F)s1	-	-	5.8	-	-	-
O=C(NCCc1ccccc1)OCc1cn(Cc2ccccc2C(F)(F)F)nn1	-	-	.	-	-	-
Fc1ccccc1CSc1nnc(-c2cccs2)o1	11	3.7	-	-	-	-
SMILES	hgDAF-12 ag	DAX1 inh-1	DAX1 inh-2	SMARCA2 act	ssDAF12 agonist	hcDAF12 agonist
c1ccc2c(c1)Cn1nnnc1-2	.	.	-	.	.	.
CCOC(=O)C1=CCC(c2ccccc2)N(S(C)(=O)=O)C1 (stereo not given)	-	-	.	-	-	-
O=C(Nc1ccc2oc(-c3cccc4ccccc34)nc2c1)c1ncn[nH]1	-	-	-	-	-	-
C=CCN1C(=O)[C@@H](CC(=O)N2CCN(C(=O)C3CC3)CC2)[C@]2(C(=O)OCC)CCCCC/C=C/12	-	-	.	-	-	-
Cc1cc2c(=O)n(C)c(SCC(=O)Nc3ccccc3)nc2s1	-	-	4.8	-	-	-
CCOC(=O)c1cnc(SCC(C)C)nc1N	11	-	-	-	-	-
